Compound activity (PubChem)
The entries come from a sample that favours hits as a whole.
Tgondii IFNg = blocks Toxoplasma gondii growth in the presence of IFN-gamma. activity change, negative = inhibition, % (test concentration not listed). Toxoplasma gondii growth in IFN-gamma-treated host cells; hits give low values. 69,000 tested, 3.8% active; in the data active = activity change below about -70%, passing the limit was not always enough;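 also: host cells are HeLa cells infected with Toxoplasma gondii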
Hits are given with their value.

What do the screens show for `COC(=O)CSC(=O)NC(=O)c1ccccc1Oc1ccc(Cl)cc1Cl`?
Tgondii IFNg: -92

Results for CC(=O)NC1(c2ccccc2)CCN(CC(=O)Nc2ccccc2-n2ccnc2)CC1 ?
Tgondii IFNg: inactive

Results for COc1cccc(-n2c(=O)c(C(=O)NCc3ccc(F)cc3)c(O)c3cccnc32)c1 ?
Tgondii IFNg: inactive

What do the screens show for `COc1cc(Cl)c(C)cc1NC(=O)Cn1ncc2c(N3CCN(c4ccccn4)CC3)ncnc21`?
Tgondii IFNg: inactive

Results for CNC(=O)c1ccc(-c2cc(NCCO)nc3[nH]ccc23)s1 ?
Tgondii IFNg: inactive

How did CNC(=O)[C@@]12CCC3(CCN(C(=O)NCc4cccc(OC)c4)CC3)[C@H]1CN(C)C2 do in these assays?
Tgondii IFNg: inactive

What do the screens show for `Cc1cc(C)c2c(=O)n(Cc3nc(-c4ccccc4C)oc3C)c(=O)n(-c3ccccc3)c2n1`?
Tgondii IFNg: inactive

Results for Cc1ccc(-c2nc(CSc3nc4c(=O)[nH]cnc4n3-c3ccccc3)c(C)o2)cc1 ?
Tgondii IFNg: -104.5

What do the screens show for `COc1cccc2c1C(=O)c1c(O)c3c(c(O)c1C2=O)C[C@@](O)(C(=O)CO)C[C@@H]3O[C@H]1C[C@H](N)[C@@H](O)[C@H](C)O1`?
Tgondii IFNg: -83.9

How did S=c1[nH]cc(-c2ccc(Br)cc2)[nH]1 do in these assays?
Tgondii IFNg: -97

How did CCN1c2cc(C)ccc2-n2cccc2C12CCN(S(=O)(=O)c1ccccc1Cl)CC2 do in these assays?
Tgondii IFNg: -78.0

How did Cc1ccccc1C(NC(=O)C1(c2ccccc2F)CC1)c1ccncc1 (stereo not given) do in these assays?
Tgondii IFNg: inactive

How did O=C(c1cc(C(F)(F)F)cc(C(F)(F)F)c1)N1CC=CCC1 do in these assays?
Tgondii IFNg: inactive

What do the screens show for `O=C(CC1COCCN1)NCc1ccc2c(c1)OCO2` (stereo not given)?
Tgondii IFNg: inactive

How did Cn1c(CNC(=O)c2ccc(Cl)cc2Cl)cc2ccccc21 do in these assays?
Tgondii IFNg: inactive

Results for CN(C)CCOCc1nnn2c1CN(Cc1cccs1)CCC2 ?
Tgondii IFNg: inactive

What do the screens show for `CC(C)CCNC(=O)Cn1ncc2c(N3CCC(C)CC3)ncnc21`?
Tgondii IFNg: inactive

What do the screens show for `COc1ccc(NC(=O)NCC(c2cccnc2)c2cn(C)c3ccccc23)c(OC)c1` (stereo not given)?
Tgondii IFNg: inactive

How did COc1cccc(C#Cc2ccc3c(c2)O[C@H](CN(C)C(=O)CN2CCOCC2)[C@@H](C)CN([C@H](C)CO)S3(=O)=O)c1 do in these assays?
Tgondii IFNg: inactive

Results for Cc1ccc(C)c(-c2nc(CSc3nc4c(=O)[nH]cnc4n3-c3ccccc3)c(C)o2)c1 ?
Tgondii IFNg: -80

How did CN(C)C1CCCN(C(=O)C23CC4CC(C2)CC(n2cncn2)(C4)C3)CC1 (stereo not given) do in these assays?
Tgondii IFNg: inactive

How did Cc1nn(Cc2nc(-c3ccc(NC(=O)c4ccc(F)cc4)cc3)oc2C)c(C)c1C do in these assays?
Tgondii IFNg: inactive

What do the screens show for `Cc1nc(CCNC(=O)[C@H]2CCCN2C(=O)c2ccc(F)cc2)cs1`?
Tgondii IFNg: inactive

What do the screens show for `C=CCN1CC(C(=O)N2CCCN(C)C3(CCN(C)CC3)C2)CC1=O` (stereo not given)?
Tgondii IFNg: inactive

What do the screens show for `CC(C)(C(=O)N1CCC(Nc2nc3c(c(=O)[nH]2)CCCC3)CC1)c1ccc(Cl)cc1`?
Tgondii IFNg: -101.4

How did CCN1CCN(c2ncnc3sc(C(=O)NCCc4c[nH]c5ccc(C)cc45)c(C)c23)CC1 do in these assays?
Tgondii IFNg: inactive

How did Brc1ccc2[nH]c3c(c2c1)CCCC3NCc1ccccc1 (stereo not given) do in these assays?
Tgondii IFNg: -98.5

Results for Cc1n[nH]c(C)c1C(=O)N1CCC(c2n[nH]c(=O)n2-c2ccccc2)CC1 ?
Tgondii IFNg: inactive

How did COC(=O)c1cc(CN2CCN(C(=O)c3cccc(OC)c3)CC2)cs1 do in these assays?
Tgondii IFNg: inactive

Results for Cc1cccc(C2(CNC(=O)c3cccc(Cn4nc(C)cc4C)c3)CCOCC2)c1 ?
Tgondii IFNg: inactive

What do the screens show for `Cc1cccc(CNc2nc(-c3nnc(-c4ccc(F)cc4)o3)nc3ccccc23)c1`?
Tgondii IFNg: -101

Results for C=CCn1c2ccccc2c2ccccc21 ?
Tgondii IFNg: inactive

Results for O=C(Nc1ccc2c3c(cccc13)CC2)c1nc(-n2cnnc2)n[nH]1 ?
Tgondii IFNg: -80

What do the screens show for `COc1cccc(-c2nc3c(s2)N(C(C)C)C(C(=O)N2CCC(O)CC2)C3)c1` (stereo not given)?
Tgondii IFNg: inactive

What do the screens show for `Cc1cnn(Cc2nc(-c3ccc(NC(=O)c4ccccc4)cc3)oc2C)c1`?
Tgondii IFNg: inactive

How did CN1CCCCC1C1CCN(C(=O)Cn2nnc3ccccc32)CC1 (stereo not given) do in these assays?
Tgondii IFNg: inactive

What do the screens show for `Cn1cc(C[C@H]2[C@@H](OCC3CC3)CCN2Cc2ccoc2)cn1`?
Tgondii IFNg: inactive

How did C#C[C@]1(O)CCC2C3CCC4=CC(=O)CCC4C3C(=C)CC21CC (stereo not given in full) do in these assays?
Tgondii IFNg: inactive

What do the screens show for `CC(C)c1cc(C(=O)N2CCCC(CCc3ccc(F)cc3)C2)on1` (stereo not given)?
Tgondii IFNg: inactive

What do the screens show for `COc1ccc(S(=O)(=O)N2CCc3nc(-c4cccc(OC)c4)sc3C2)cc1`?
Tgondii IFNg: inactive

Results for CC(C)C(=O)N1C[C@@H]2OCCN(c3cnccn3)[C@H]2C1 ?
Tgondii IFNg: inactive

How did Cc1cccc(NC2COC3(CCCN(Cc4nccn4C)C3)C2)c1 (stereo not given) do in these assays?
Tgondii IFNg: inactive

What do the screens show for `Cc1cnn(Cc2nc(-c3ccc(NC(=O)c4ccccc4Cl)cc3)oc2C)c1`?
Tgondii IFNg: -84

How did Cc1ccc(C)c(-c2coc(-c3ccc(NC(=O)Nc4ccccc4)cc3)n2)c1 do in these assays?
Tgondii IFNg: inactive

Results for Nc1cc2cc(F)ccc2nc1C1CCN(C(=O)c2cscn2)CC1 ?
Tgondii IFNg: inactive

How did O=C1Cc2c([nH]c3ccc(Br)cc23)-c2ccccc2N1 do in these assays?
Tgondii IFNg: inactive

What do the screens show for `Cc1nc(C)c(C(=O)N2CCc3c(nc(-c4cnccn4)[nH]c3=O)C2)s1`?
Tgondii IFNg: inactive

What do the screens show for `CCCN(CCC)C(=O)c1cc2cccnc2n(Cc2ccc(F)cc2)c1=O`?
Tgondii IFNg: inactive

How did CC(C)(C)c1nc2ccccc2c2nnc(SCC(=O)c3ccc4c(c3)OCCO4)n12 do in these assays?
Tgondii IFNg: inactive

How did COc1ccc2nc(C)cc(Nc3ccccc3O)c2c1 do in these assays?
Tgondii IFNg: inactive

How did COc1ccc(OC)c(CNc2nc(-c3nnc(-c4cccc(C)c4)o3)nc3ccccc23)c1 do in these assays?
Tgondii IFNg: -93.3

Results for CCOC(=O)c1c(-c2ccccc2)noc1C(C)=O ?
Tgondii IFNg: inactive

How did Cc1oc(-c2ccc(NC(=O)c3ccccc3Br)cc2)nc1Cn1cccn1 do in these assays?
Tgondii IFNg: -94

How did O=S(=O)(c1cccc(Cl)c1)N1CCC2(CC1)Nc1ccc(Cl)cc1-n1cccc12 do in these assays?
Tgondii IFNg: inactive

What do the screens show for `NC(=O)c1ccnc(-c2ccccc2-c2ccccc2)c1`?
Tgondii IFNg: inactive

What do the screens show for `CNC(=O)CC1CC2(CCN(S(=O)(=O)c3cccs3)CC2)c2ccccc21` (stereo not given)?
Tgondii IFNg: inactive

Results for CCN(CC)Cc1ccc2cc(COC(=O)Nc3ccc(C(=O)NO)cc3)ccc2c1 ?
Tgondii IFNg: -83.0

How did COc1ccc(-c2nc(C)c(CCNS(=O)(=O)c3cc(F)ccc3F)s2)cc1 do in these assays?
Tgondii IFNg: inactive

Results for COCCN1CCC(c2nnc3ccc(C(=O)NCCc4ccncc4)cn23)C1 (stereo not given) ?
Tgondii IFNg: inactive

What do the screens show for `COc1ncccc1-c1cc(=O)[nH]c(NCC(C)(C)CN(C)C)n1`?
Tgondii IFNg: inactive
